Measured values as given in PubChem BioAssay (Tox21).
Inconclusive results are not listed. The source made the active and inactive calls. The call rests on the fitted dose curve.

What was measured:
[1] = molecular target: Acetylcholinesterase (Homo sapiens) (UniProt P22303); assay: Acetylcholinesterase (AChE) small molecule antagonists: colormetric cell-based qHTS assay (AID 1347395); further: nearly all actives have a fitted effect of over 30% in size
Outline: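 Cells (SH-SY5Y, 2,000 per well) are seeded and left overnight at 37 C. Compound is added for 30 min, then DTNB and acetylthiocholine for a further 90 min at 37 C before absorbance-based thiocholine detection.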

[2] = molecular target: Acetylcholinesterase (Homo sapiens) (UniProt P22303); assay: Acetylcholinesterase (AChE) small molecule antagonists: enzyme-based qHTS assay (AID 1347397); conditions: Potency: AChE enzyme activity inhibition; outcome: AChE enzyme activity inhibition; further: nearly all actives have a fitted effect of over 55% in size
Outline: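 Recombinant human AChE (50 mU/mL) preincubated with compound 30 min at room temperature; acetylthiocholine plus DTNB then added, and thiocholine formation read colorimetrically after 10 min at room temperature. DMSO served as vehicle control.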

[3] = molecular target: Acetylcholinesterase (Homo sapiens) (UniProt P22303); assay: Acetylcholinesterase (AChE) small molecule antagonists: fluorescence cell-based qHTS assay (AID 1347398); conditions: Potency: AChE activity; outcome: AChE activity; further: nearly all actives have a fitted effect of over 50% in size
Outline: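 SH-SY5Y cells (2000/well), attached overnight, incubated with compound 30 min at 37 C. Acetylthiocholine plus Thiolite Green then added for 40 min at room temperature. Thiocholine fluorescence (Ex/Em 490/520 nm) reports cellular AChE activity.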

[4] = molecular target: Acetylcholinesterase (Homo sapiens) (UniProt P22303); assay: Acetylcholinesterase (AChE) small molecule antagonists: enzyme-based qHTS assay with human liver microsomes (AID 1347399); conditions: Potency: qHTS inhibition; outcome: qHTS inhibition; further: nearly all actives have a fitted effect of over 60% in size
Outline: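 Recombinant human AChE (50 mU/mL in the enzyme mix) and human liver microsomes (0.25 mg/mL final) were preincubated with compound and NADPH (0.25 mg/mL final) for 30 min at 37 C. Acetylthiocholine/DTNB was then added; thiocholine was read colorimetrically after 10 min at room temperature.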
On the % scale 0 is the no-effect control and ±100 the full control effect.

Acetylcholinesterase (Homo sapiens), sequence (P22303 whole entry, looked up): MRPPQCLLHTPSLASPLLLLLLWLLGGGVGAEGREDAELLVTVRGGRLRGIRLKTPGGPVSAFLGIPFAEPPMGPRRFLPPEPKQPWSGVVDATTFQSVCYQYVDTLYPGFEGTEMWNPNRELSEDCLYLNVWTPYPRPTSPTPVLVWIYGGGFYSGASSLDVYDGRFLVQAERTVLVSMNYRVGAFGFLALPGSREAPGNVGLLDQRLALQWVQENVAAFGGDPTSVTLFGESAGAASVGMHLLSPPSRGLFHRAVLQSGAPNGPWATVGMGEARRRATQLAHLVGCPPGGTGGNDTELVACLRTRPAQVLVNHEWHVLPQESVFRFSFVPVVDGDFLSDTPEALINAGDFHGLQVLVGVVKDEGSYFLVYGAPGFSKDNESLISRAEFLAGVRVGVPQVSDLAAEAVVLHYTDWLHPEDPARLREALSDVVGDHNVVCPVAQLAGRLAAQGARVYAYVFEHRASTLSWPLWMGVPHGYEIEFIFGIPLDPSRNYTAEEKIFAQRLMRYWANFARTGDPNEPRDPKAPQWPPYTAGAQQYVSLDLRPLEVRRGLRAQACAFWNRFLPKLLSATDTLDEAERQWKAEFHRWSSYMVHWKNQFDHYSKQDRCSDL

CN=C(NC#N)NCCSCc1csc(N=C(N)N)n1
inactive: Potency [1] | Potency [2] | Potency [3] | Potency [4]

Cc1nc(-c2ccc3c(c2)CCN(CCC2CCC(NC(=O)/C=C/c4ccc(F)cc4)CC2)CC3)no1 (stereo unspecified)
inactive: Potency [1] | Potency [2] | Potency [3] | Potency [4]

O=C1OC(=O)C2C3C=CC(C3)C12 (stereo unspecified)
inactive: Potency [1] | Potency [2] | Potency [3] | Potency [4]

C[C@@H](O)[C@H]1C(=O)N2C(C(=O)O)=C([C@H]3CCCO3)S[C@H]12
inactive: Potency [1] | Potency [2] | Potency [3] | Potency [4]

CN(C)CCOc1ccccc1Cc1ccccc1
inactive: Potency [1] | Potency [2] | Potency [3] | Potency [4]

c1ccc(B(c2ccccc2)c2ccccc2)cc1
inactive: Potency [1] | Potency [2] | Potency [3] | Potency [4]

CCCC1CCC(=O)CC1
inactive: Potency [1] | Potency [2] | Potency [3] | Potency [4]

NNc1nc(-c2ccc(N)cc2)cs1
inactive: Potency [1] | Potency [2] | Potency [3] | Potency [4]

CCCCCCCCCCCCCCN(C)C
inactive: activity, negative = inhibition [1] 0.601% [at 23.6 µM] | activity change, negative = inhibition [2] 0.242% [at 23.6 µM] | activity change, negative = inhibition [3] 2.04% [at 23.8 µM] | activity change, negative = inhibition [4] 0.379% [at 23.6 µM]

CCn1nc(Cc2ccccc2)cc1C1CCN(C[C@H]2C[C@H](N(C)[C@@H](C(=O)O)C(C)C)C[C@@H]2c2cccc(F)c2)CC1
inactive: Potency [1] | Potency [2] | Potency [3] | Potency [4]

CN(CC1(C)CCCO1)S(=O)(=O)c1ccc(Cl)c(S(N)(=O)=O)c1 (stereo unspecified)
inactive: Potency [1] | Potency [2] | Potency [3] | Potency [4]

CCN(CC)CCCN(c1ccccc1)C1Cc2ccccc2C1
inactive: Potency [1] | Potency [2] | Potency [3] | Potency [4]

CNCc1cc(F)ccc1Oc1ccc(Cl)c(Cl)c1
inactive: Potency [1] | Potency [2] | Potency [3] | Potency [4]

Cc1c(C)c2c(c(C)c1OC(=O)CCC(=O)O)CC[C@@](C)(CCC[C@H](C)CCC[C@H](C)CCCC(C)C)O2
inactive: Potency [1] | Potency [2] | Potency [3] | Potency [4]

CC(=O)OCCC(C)CC(C)(C)C (stereo unspecified)
inactive: Potency [1] | Potency [2] | Potency [3] | Potency [4]

CCNc1nc(NC(C)CC)nc(OC)n1 (stereo unspecified)
inactive: Potency [1] | Potency [2] | Potency [3] | Potency [4]

CCCCCO
inactive: Potency [1] | Potency [2] | Potency [3] | Potency [4]

CC(=O)Nc1ncc([N+](=O)[O-])s1
inactive: Potency [1] | Potency [2] | Potency [3] | Potency [4]

CC(C)CCOCc1ccccc1
inactive: Potency [1] | Potency [2] | Potency [3] | Potency [4]

CC(C)(O)CCCC1=CCC(C=O)CC1 (stereo unspecified)
inactive: Potency [1] | Potency [2] | Potency [3] | Potency [4]

CCCCCCCCCCCCCCCCOS(=O)(=O)O
inactive: Potency [1] | Potency [2] | Potency [3] | Potency [4]

CCCc1ccc(N)cc1
inactive: Potency [1] | Potency [2] | Potency [3] | Potency [4]

Nc1cc(C(=O)O)c(O)c(S(=O)(=O)O)c1
inactive: Potency [1] | Potency [2] | Potency [3] | Potency [4]

C=Cc1ccc(C=C)cc1
inactive: Potency [1] | Potency [2] | Potency [3] | Potency [4]

Cc1cc(O)c2c(O)c3c(O)cccc3cc2c1
inactive: Potency [1] | Potency [2] | Potency [3] | Potency [4]

COC(=O)c1cc(S(N)(=O)=O)ccc1OC
inactive: Potency [1] | Potency [2] | Potency [3] | Potency [4]

CC(=O)N[C@@H](CCC(=O)O)C(=O)O
inactive: Potency [1] | Potency [2] | Potency [3] | Potency [4]

CC(=O)c1cc(C)oc1C
inactive: Potency [1] | Potency [2] | Potency [3] | Potency [4]

O=C(Cl)c1cccc([N+](=O)[O-])c1
inactive: Potency [1] | Potency [2] | Potency [3] | Potency [4]

O=C(O)/C=C/c1ccccc1
inactive: Potency [1] | Potency [2] | Potency [3] | Potency [4]

CCC(=O)/C=C/c1ccc(OC)cc1
inactive: Potency [1] | Potency [2] | Potency [3] | Potency [4]

CCC1(C)C(=O)N(Cl)C(=O)N1Cl (stereo unspecified)
inactive: Potency [1] | Potency [2] | Potency [3] | Potency [4]

CCCC(=O)OC(=O)CCC
inactive: Potency [1] | Potency [2] | Potency [3] | Potency [4]

CCN(C(=O)N(CC)c1ccccc1)c1ccccc1
inactive: Potency [1] | Potency [2] | Potency [3] | Potency [4]

O=CC1CC1
inactive: Potency [1] | Potency [2] | Potency [3] | Potency [4]

CC(C)C(=O)OCCc1ccccc1
inactive: Potency [1] | Potency [2] | Potency [3] | Potency [4]

CCCCC(CC)COC(=O)c1ccccc1O (stereo unspecified)
inactive: Potency [1] | Potency [2] | Potency [3] | Potency [4]

CC[C@@]1(O)C(=O)OCc2c1cc1n(c2=O)Cc2c-1nc1ccccc1c2/C=N/OC(C)(C)C
inactive: Potency [1] | Potency [2] | Potency [3] | Potency [4]

O=S(=O)(c1ccccc1)c1ccc(Cl)cc1
inactive: Potency [1] | Potency [2] | Potency [3] | Potency [4]
